From PubChem
This is a sample that favours compounds with a hit; in the whole collection about 11% have one here.
BAZ2B inh – qHTS Assay for Inhibitors of BAZ2B | Bromodomain adjacent to zinc finger domain protein 2B (Homo sapiens), Q9UIF8 | AlphaScreen BAZ2B-H3K14Ac peptide displacement | Potency, µM (doses to about 114 µM), usual class: inhibitors | AID 504333, 2011 | 360,000 compounds, 4.4% hits; note: nearly all actives have a fitted effect of over 60% in size
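AlphaScreen luminescence quantifies BAZ2B engagement of H3K14Ac peptide; the protein and biotinylated peptide are both at 50 nM final, buffer PBS pH 7.4 with 0.01% Tween-20, all steps at room temperature.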
G9a block – qHTS Assay for Inhibitors of Histone Lysine Methyltransferase G9a | Histone-lysine N-methyltransferase EHMT2 (Homo sapiens), Q96KQ7 | G9a H3K9 monomethylation, AlphaScreen, 2 h | Potency, µM (highest dose often 102 µM), hits mostly inhibitors | 350,000 compounds, 8.8% hits | AID 504332, 2011; note: nearly all actives have a fitted effect of over 75% in size
Target sequence (Q96KQ7 913-1193 limits assumed): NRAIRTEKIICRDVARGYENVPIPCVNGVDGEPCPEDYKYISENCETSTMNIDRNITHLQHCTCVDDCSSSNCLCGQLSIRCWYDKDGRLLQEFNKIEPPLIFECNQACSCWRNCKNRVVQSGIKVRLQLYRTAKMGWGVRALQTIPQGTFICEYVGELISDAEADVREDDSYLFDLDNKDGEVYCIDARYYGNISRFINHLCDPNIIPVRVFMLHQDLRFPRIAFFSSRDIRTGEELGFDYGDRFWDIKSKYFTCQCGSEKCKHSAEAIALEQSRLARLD
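Quantitative HTS format: methyltransferase activity on a biotin-tagged H3K9 peptide is measured by AlphaScreen, using a rabbit anti-monomethyl-H3K9 antibody with streptavidin donor and anti-IgG acceptor beads. Final levels are 20 nM enzyme, 500 nM peptide, 20 uM SAM; 2 h RT.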
PLK1 PBD inh – qHTS for Inhibitors of PLK1-PDB (polo-like kinase 1 - polo-box domain): Primary Screen | Plk1 PBD binding of FITC phosphopeptide, fluorescence polarization | Potency, µM, usual class: inhibitors | 360,000 compounds, 2.8% hits | AID 720504, 2013; note: series mostly up to about 57 µM; nearly all actives have a fitted effect of over 65% in size
JMJD2A Tudor inh – qHTS Assay for Inhibitors of JMJD2A-Tudor Domain; AID 504339, 2011; 390,000 compounds, 4.4% hits; Lysine-specific demethylase 4A (Homo sapiens), O75164; AlphaScreen JMJD2A-Tudor / H3K4me3 peptide binding; Potency, µM (doses to about 114 µM), hits mostly inhibitors; note: nearly all actives have a fitted effect of over 50% in size
VDR inh – Inhibitors of the vitamin D receptor (VDR): qHTS | VDR-SRC2-3 peptide fluorescence polarization, 2 h | Potency, µM, usual class: inhibitors | 400,000 compounds, 0.93% hits | AID 504847, 2011
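Signal is fluorescence polarization, reporting how far test compounds block the interaction of VDR with the SRC2-3 coregulator peptide after a 2 h room-temperature incubation.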
HP1b chromo inh – HTS for Inhibitors of HP1-beta Chromodomain Interactions with Methylated Histone Tails | AID 540317, 2011 | 390,000 compounds, 0.56% hits | Chromobox protein homolog 1 (Homo sapiens), P83916 | Potency, µM (doses to about 114 µM), most hits filed as inhibitors | AlphaScreen HP1-beta / biotin-H3K9me3 peptide binding; note: nearly all actives have a fitted effect of over 70% in size
Target sequence (P83916 whole entry, looked up): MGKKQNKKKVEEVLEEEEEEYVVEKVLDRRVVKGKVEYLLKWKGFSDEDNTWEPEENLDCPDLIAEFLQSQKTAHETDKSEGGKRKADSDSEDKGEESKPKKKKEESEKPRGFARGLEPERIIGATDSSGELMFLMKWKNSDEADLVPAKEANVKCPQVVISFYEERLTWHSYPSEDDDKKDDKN
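AlphaScreen: HP1-beta (50 nM) preformed 30 min with biotin-H3(1-18)K9me3 peptide (50 nM) in PBS pH 7.4, 0.01% Tween-20. Compound added for 30 min at RT, then streptavidin donor/nickel chelate acceptor beads (10 ug/mL) for 30 min.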
Each line names hits and unclear results; the compound was inactive in the other large screens. Calls come from the whole dose curve; as a rule, active = well fitted curve in the direction sought with a large enough effect; inconclusive = small, poorly fitted or top-dose-only effect, or another doubt; inactive = no such curve, though single readings can be large; an effect the other way counts as inactive or inconclusive.

C=CCn1c(O)c(C(CC)=Nc2cccc(C(=O)O)c2)c(=O)[nH]c1=O	G9a block inconclusive
O=C1c2ccccc2-c2c1nc1c([n+]2[O-])CCCC1	G9a block inconclusive
CSc1nc(N)c(N=Nc2ccc([As](=O)(O)O)cc2)c(=O)[nH]1	G9a block 8.9µM, PLK1 PBD inh 11µM, JMJD2A Tudor inh inconclusive, VDR inh 50µM
CC1CCCC(C2(O)C(=O)Nc3ccccc32)C1=O (centres undefined)	G9a block 1.8µM
CCN1C(=O)C(=Cc2ccc(C)s2)C(=O)N(CC)C1=S	BAZ2B inh 45µM, G9a block 35µM, PLK1 PBD inh 0.53µM, JMJD2A Tudor inh 25µM, VDR inh inconclusive, HP1b chromo inh 40µM
C=CCn1c(O)c(C(C)=Nc2ccc(C(=O)OCC)cc2)c(=O)[nH]c1=O	BAZ2B inh 79µM, G9a block inconclusive
O=C(CCN1CC2CCC(CC2)C1)c1cccs1	PLK1 PBD inh 24µM, VDR inh 45µM (no result: BAZ2B inh, G9a block)
Clc1ccc(N2CC3CCC(C2)N3)nn1	G9a block 24µM (no result: BAZ2B inh, PLK1 PBD inh, JMJD2A Tudor inh, HP1b chromo inh)
NCC(CS(=O)(=O)O)c1ccc(Cl)cc1 (centres undefined)	none (no result: BAZ2B inh, PLK1 PBD inh, JMJD2A Tudor inh, HP1b chromo inh)
CC1CN(c2ccccc2)NC1=O (centres undefined)	G9a block 35µM
O=C(CCN1CCN(c2ccccc2)CC1)c1ccc(Br)cc1	BAZ2B inh inconclusive, G9a block 20µM, PLK1 PBD inh 8.4µM, VDR inh 89µM
CCOc1ccccc1NC(=O)c1sc2nc3c(cc2c1N)CN(Cc1ccccc1)CC3	G9a block inconclusive (no result: PLK1 PBD inh)
CCC(C)C(=O)OC1C(O)C2C(CN3CC(C)CCC3[C@]2(C)O)C2C[C@]34O[C@@]5(O)C(OC(=O)C(C)(O)C(C)O)CCC3(C)C5C(OC(C)=O)C(OC(C)=O)C4[C@@]21O (some centres undefined)	none (no result: BAZ2B inh, PLK1 PBD inh, JMJD2A Tudor inh, HP1b chromo inh)
CCOC(=O)[C@]12Cc3cc(Cl)ccc3[C@H]1N(C1CCCCC1)C(=O)c1ccccc12	PLK1 PBD inh 1.9µM (no result: BAZ2B inh, G9a block, JMJD2A Tudor inh, VDR inh, HP1b chromo inh)
O=C(/C=C\c1ccc(Cl)cc1)N[C@@]12CCC(=O)[C@@H]3Oc4c(O)ccc5c4[C@@]31CCN(CC1CC1)[C@@H]2C5	none (no result: BAZ2B inh, G9a block, PLK1 PBD inh, JMJD2A Tudor inh, HP1b chromo inh)
CCOC(=O)[C@]12Cc3cc(OC)ccc3[C@H]1N(C1CCCCC1)C(=O)c1ccccc12	PLK1 PBD inh 3µM (no result: BAZ2B inh, G9a block, JMJD2A Tudor inh, VDR inh, HP1b chromo inh)
C=CCn1c(O)c(C(C)=Nc2ccc3c(c2)CCC3)c(=O)[nH]c1=O	none
Cc1ccc(-c2nc3c(=O)n(C)c(=O)nc-3n(C)n2)cc1	none (no result: BAZ2B inh, G9a block, PLK1 PBD inh)
C=CCn1c(O)c(C(C)=Nc2cccc(C(=O)O)c2)c(=O)[nH]c1=O	G9a block 50µM
O=c1cc(C(F)(F)F)c2cc3c4c(c2o1)CCCN4CCC3	PLK1 PBD inh 1.2µM
O=C(C[N+]12CCC(CC1)C(CO)C2)c1ccc([N+](=O)[O-])cc1 (centres undefined)	G9a block 35µM
C=C(C)[C@H]1[C@H]2OC(=O)[C@@H]1[C@]1(O)C[C@H]3O[C@]34C(=O)O[C@H]2[C@@]14C	none (no result: BAZ2B inh, PLK1 PBD inh, JMJD2A Tudor inh, HP1b chromo inh)
NCCCP(=O)(O)CC1CCCCC1	none (no result: BAZ2B inh, PLK1 PBD inh, JMJD2A Tudor inh, HP1b chromo inh)
N#CC(C#N)=NNc1ccc(OC(F)(F)F)cc1	G9a block 10µM, VDR inh 0.89µM (no result: BAZ2B inh, PLK1 PBD inh, JMJD2A Tudor inh, HP1b chromo inh)
C[C@@H]1OC(=O)[C@H]2C[C@H]3CCCC[C@@H]3[C@@H](/C=C/[C@H]3CCC[C@H](C)N3C)[C@@H]12	none (no result: BAZ2B inh, PLK1 PBD inh, JMJD2A Tudor inh, HP1b chromo inh)
N#CC(C#N)=NNc1ccc(S(=O)(=O)N2CCCC2)cc1	BAZ2B inh inconclusive, G9a block inconclusive, JMJD2A Tudor inh inconclusive, VDR inh inconclusive, HP1b chromo inh inconclusive
C=CCn1c(O)c(C(C)=O)c(=O)[nH]c1=O (tested in a mixture with another compound)	G9a block 45µM
Cc1cc2c(C(F)(F)F)cc(=O)oc2c2c1NCCC2	none (no result: G9a block)
Cn1ncnc2c(=O)n(C)c(=O)nc1-2	G9a block 13µM, PLK1 PBD inh inconclusive
CN1CCc2nc3sc(C(=O)NC4CC4)c(N)c3cc2C1	BAZ2B inh inconclusive, G9a block 8.9µM, JMJD2A Tudor inh inconclusive
